For 14 compounds, growth results are on record in PubChem BioAssay (NCI).

The panel holds about 83,000 compounds, 20% with a hit somewhere; the sample as a whole holds those more often.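 Cell lines were cultured in 96-well plates, exposed to a single compound concentration, and assessed for percent growth 48 hours later.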 Unmarked numbers belong to inactive results. Active and inactive are the calls of the source. The calls were made as follows: active = growth percent below 10; inactive = the rest.

Among the test systems are T-47D breast; BT-549 breast; MDA-MB-435 melanoma; SW-620 colon; MCF7 breast; HCT-116 colon; HCC-2998 colon; KM12 colon.
Experiment in all cases: NCI-60 one-dose screen, 48 h (100 = growth as untreated, 0 = no growth, -100 = all killed)
Settings in all cases: 10 µM unless noted

In the case of `CC1=C(C(=O)/C=C/c2c[nH]c3ccccc23)C(c2ccccc2)NC(=S)N1` (configuration not stated), the growth in the experiment with T-47D breast was 98.6%; in the experiment on BT-549 breast, 107%; with MDA-MB-435 melanoma, 97.4%; with SW-620 colon, 91.7%; in the experiment on MCF7 breast it was 95.4%; in the experiment on HCT-116 colon it was 93.3%. Also, the growth in the experiment with HCC-2998 colon was 108%; in the experiment with KM12 colon, 106%.
Regarding `CCOC(=O)c1cc(C(=O)c2ccc(OC)c(OC)c2)n2ccc(/C=C/c3cc[n+](CC(=O)c4ccc(OC)c(OC)c4)cc3)cc12`, the growth in the experiment on T-47D breast is 89.9%; with BT-549 breast, 96.6%; with MDA-MB-435 melanoma it was 99.4%; in the experiment on SW-620 colon, 96.7%; in the experiment with MCF7 breast it was 91.1%; in the experiment on HCT-116 colon, 89.7%. Further, the growth was 98.8% with HCC-2998 colon and 100% in the experiment on KM12 colon.
Turning to `Nc1nc(Nc2ccccc2SSc2ccccc2Nc2nc(N)nc(-c3cccs3)n2)nc(-c2ccsc2)n1`, the growth in the experiment on T-47D breast is 56.2%; in the experiment with BT-549 breast, 86%; with MDA-MB-435 melanoma, 98.1%; with SW-620 colon, 80.4%; with MCF7 breast, 68.1%; in the experiment on HCT-116 colon it was 84.9%. Besides, the growth in the experiment with HCC-2998 colon is 111%; with KM12 colon it was 67.6%.
`CC(Sc1nc2sc3c(c2c(=O)n1-c1ccc(Cl)cc1)CCCC3)C(=O)Nc1nc(-c2ccc(Br)cc2)cs1` (configuration not stated): the growth is 98.2% with T-47D breast; 90.3% with BT-549 breast; 102% in the experiment on MDA-MB-435 melanoma; 104% in the experiment with SW-620 colon; 91.8% with MCF7 breast; 93.4% with HCT-116 colon. The growth with HCC-2998 colon was 101%; with KM12 colon it was 104%.
Regarding `N#CC1=C(/N=C/c2ccccc2)Oc2c(ccc3ccccc23)C1c1ccc([N+](=O)[O-])cc1` (configuration not stated), the growth in the experiment with T-47D breast is 76.5%; in the experiment with BT-549 breast, 103%; in the experiment on MDA-MB-435 melanoma it was 101%; in the experiment on SW-620 colon, 93%; in the experiment on MCF7 breast, 78.4%; in the experiment on HCT-116 colon, 92%. The growth in the experiment on HCC-2998 colon is 98.3%; in the experiment with KM12 colon, 97.6%.
Take `C=C1C(=O)O[C@H]2[C@H]1CC/C(COC(=O)NCCc1c[nH]c3ccc(OC)cc13)=C\CC[C@@]1(C)O[C@@H]21`: the growth in the experiment on T-47D breast was -35.3% (active); in the experiment with BT-549 breast, -22.1% (active); in the experiment on MDA-MB-435 melanoma, 14.7%; in the experiment on SW-620 colon it was -56.2% (active); with MCF7 breast it was 26.9%; with HCT-116 colon, -82.5% (active). Besides, the growth in the experiment on HCC-2998 colon is 75.1%; in the experiment with KM12 colon it was 63.1%.
`CC(=O)c1ccc(NS(=O)(=O)c2cccc(C(=O)Nc3ccc(Br)cc3)c2)cc1`: the growth with T-47D breast was 30.6% [25 µM]; in the experiment with BT-549 breast, 48.3% [25 µM]; with MDA-MB-435 melanoma, 53.4% [25 µM]; in the experiment on SW-620 colon it was 75.6% [25 µM]; with MCF7 breast it was 60.8% [25 µM]; in the experiment with HCT-116 colon, 48.4% [25 µM]. Further, the growth in the experiment on HCC-2998 colon was 79.8% [25 µM]; in the experiment on KM12 colon it was 58.2% [25 µM].
`COc1cc2c(=O)n(CCCN(C)C)c3c4cc5c(cc4ccc3c2cc1OC)OCO5`: the growth in the experiment on T-47D breast is 85.8%; in the experiment with BT-549 breast it was 47.8%; with MDA-MB-435 melanoma, 67.6%; in the experiment on SW-620 colon, 38.6%; in the experiment with MCF7 breast, 25.3%; in the experiment with HCT-116 colon, 30.6%. Moreover, the growth with HCC-2998 colon was 86.8%; in the experiment on KM12 colon it was 47.8%.
As for `c1ccc2cc(Cn3c(-c4cccc5ccccc45)[n+](Cc4ccc5ccccc5c4)c4c5ccccc5c5ccccc5c43)ccc2c1`, the growth in the experiment on T-47D breast is -70.8% (active); with BT-549 breast, -70.5% (active); with MDA-MB-435 melanoma it was -83.7% (active); with SW-620 colon, -78.2% (active); in the experiment on MCF7 breast, -64.7% (active); in the experiment on HCT-116 colon, -73.5% (active). Besides, the growth with HCC-2998 colon is -84.7% (active); with KM12 colon, -82.2% (active).
As for `CC1(C)CC(O)CCCCCCOc2c(CN)cccc2NC(=O)c2nc(cnc2N)-c2ccc(cc2)S1(=O)=O` (configuration not stated), the growth in the experiment on T-47D breast was 66.2%; in the experiment with BT-549 breast it was 28.2%; with MDA-MB-435 melanoma, 20%; with SW-620 colon, -6.55% (active); in the experiment with MCF7 breast, -16% (active); in the experiment on HCT-116 colon, -63.6% (active). The growth in the experiment with HCC-2998 colon was 28.6%; in the experiment with KM12 colon, -10.7% (active).
As for `COc1ccc(C(=O)/C=C/c2cc3ccccc3n3nnnc23)cc1`, the growth is 92.1% with T-47D breast; 99.2% with BT-549 breast; 103% with MDA-MB-435 melanoma; 113% in the experiment on SW-620 colon; 94.7% in the experiment on MCF7 breast; 106% in the experiment with HCT-116 colon. The growth with HCC-2998 colon was 111%; in the experiment with KM12 colon, 109%.
For the compound `O=C(NNc1nc2c(F)cccc2n2cccc12)c1cnccn1`, the growth with T-47D breast is 22.8%; in the experiment with BT-549 breast, 38%; in the experiment with MDA-MB-435 melanoma it was 32%; in the experiment on SW-620 colon, 29%; in the experiment with MCF7 breast, 10.5%; in the experiment with HCT-116 colon it was 12.4%. Moreover, the growth with HCC-2998 colon was 52.9%; in the experiment with KM12 colon, 23.2%.
On to `O=[N+]([O-])c1cc(Br)c2cccc3c2c1CC3`, for which the growth was 101% in the experiment on T-47D breast; 114% with BT-549 breast; 113% in the experiment on MDA-MB-435 melanoma; 107% in the experiment on SW-620 colon; 89% with MCF7 breast; 106% with HCT-116 colon. For the same compound, the growth in the experiment on HCC-2998 colon was 103%; in the experiment on KM12 colon, 109%.
For `COc1ccc(C(=O)CC#N)cc1`, the growth in the experiment on T-47D breast is 104%; in the experiment with BT-549 breast it was 107%; in the experiment with MDA-MB-435 melanoma it was 132%; with SW-620 colon, 107%; in the experiment with MCF7 breast, 96.7%; in the experiment on HCT-116 colon it was 106%. In addition, the growth with HCC-2998 colon was 112%; in the experiment with KM12 colon it was 108%.
